# Results: PubChem BioAssay (NCATS)
# Results filed as inconclusive are left out. Calls of active or inactive are those of the source. Calls follow the shape of the dose curve; as a rule, active = well fitted activation curve with a large enough effect; inconclusive = small, poorly fitted or top-dose-only effect; inactive = no such curve, though single readings can be large or run the other way. Numbered stars: 1 amine (or outer) side, 2 acyl side, 3 side chain; on linkers, the order of the positions; unused ones are H or OH. Square brackets hold non-standard residues; d marks the D form. Peptide text beside a SMILES is read from it. X10 = O=C(C(CC(O)CO)O[*:1])[*:2]; NMeV = CN[CH](C(=O)O)C(C)C; NMeA = CN[CH](C)C(=O)O; βAla = NCCC(=O)O
# Molecular target: Cellular tumor antigen p53 (Homo sapiens) (UniProt P04637)
# Sequence (P04637 whole entry, looked up): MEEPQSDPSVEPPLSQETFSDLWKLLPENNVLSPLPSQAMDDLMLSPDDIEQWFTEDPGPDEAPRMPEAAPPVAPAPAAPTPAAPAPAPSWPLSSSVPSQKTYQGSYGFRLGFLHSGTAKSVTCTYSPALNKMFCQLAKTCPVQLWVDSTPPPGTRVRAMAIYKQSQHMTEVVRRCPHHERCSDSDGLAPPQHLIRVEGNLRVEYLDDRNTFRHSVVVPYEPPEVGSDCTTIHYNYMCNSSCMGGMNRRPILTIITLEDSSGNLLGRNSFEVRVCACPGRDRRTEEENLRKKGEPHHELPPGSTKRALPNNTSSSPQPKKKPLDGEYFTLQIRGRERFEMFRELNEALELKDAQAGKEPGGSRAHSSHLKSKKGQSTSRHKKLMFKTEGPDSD
# Assay: Primary qHTS for small molecule compounds that upregulate eGFP-tagged delta133p53alpha (in N-terminal) cells. (AID 2060322); also: nearly all actives have a fitted effect of over 75% in size;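 as to activation: cells pre-induced with doxycycline then dosed without doxycycline; series mostly up to about 56 µM; 0% = DMSO vehicle and 100% = reference activator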
# Settings: NCI-H358 eGFP-delta133p53alpha fluorescence, 24 h; activation: active compounds read high
# Procedure, shortened: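 NCI-H358 cells pre-induced 24 h with 10 ng/ml doxycycline for eGFP-delta133p53alpha, plated dox-free and exposed 24 h at 37C to titrated compounds. Fixed, Hoechst-stained; gated GFP peak intensity by laser scanning cytometry, normalized to DMSO (0%) and 57.5 uM 5-azacytidine (100%).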
# Potency is read from the fitted curve at half-maximal effect.
Structure (SMILES),activation,Potency
CC1OC(OC2C(OC(=O)[C@]34CCC(C)(C)C[C@H]3C3=CCC5[C@@]6(C)CC[C@H](OC7OC(C(=O)O)C(O)C(O)C7O)C(C)(C)C6CC[C@@]5(C)[C@]3(C)CC4O)OC(CO)C2O)C(O)C(O)C1OC1OCC(O)C(O)C1O (stereo partly specified),-3.82% (inactive),
CC1(C)C2CC=C(COC3OC(COC4OCC(O)(CO)C4O)C(O)C(O)C3O)C1C2 (stereo unspecified),18.3% (inactive),
COC(=O)C1=CO[C@@H](O[C@@H]2O[C@H](CO)[C@@H](O)[C@H](O)[C@H]2O)[C@@H]2C(C)CC(=O)[C@]12O (stereo partly specified),1.79% (inactive),
COc1ccc(S(=O)(=O)n2cnc3cc(C)c(C)cc32)cc1,-3.67% (inactive),
CC1(C)SC2C(NC(=O)[C@H](C(=O)O)c3ccsc3)C(=O)N2C1C(=O)O (stereo partly specified),3.67% (inactive),
O=C(O)/C=C/c1ccc(-c2ccc(O)c(C34CC5CC(CC(C5)C3)C4)c2)cc1,,26.9 µM (active)
C=C1CCC2C(C)(C(=O)O)CC(O)CC2(C)C1CC/C(C)=C/C(=O)O (stereo unspecified),-9.92% (inactive),
COC(=O)c1cc(CN2CCN(C(=N)N)CC2)cc(C(=O)N2CCN(C(=O)c3ccc(C(=N)N)cc3)CC2)c1,1% (inactive),
CC1(C)CCCC2(C)C1CC(=O)C13CC(CCC12)C(O)(CO)C3 (stereo unspecified),-7.63% (inactive),
CCC(C)/C=C(C)/C=C/C1=CC2=C(Cl)C(=O)C(C)(OC(C)=O)C(=O)C2=CN1C(CC(=O)O)C(=O)O (stereo unspecified),9.82% (inactive),
CCC(=O)O[C@]1(C(=O)CCl)[C@@H](C)C[C@H]2[C@@H]3C[C@H](F)C4=CC(=O)C=C[C@]4(C)[C@@]3(F)[C@@H](O)C[C@@]21C,17.9% (inactive),
C/C=C(/COC(=O)/C(C)=C/C)C(=O)OC(CC)c1ccc(OC)c(OC)c1 (stereo unspecified),-15.2% (inactive),
CC(C)(OC1OC(CO)C(O)C(O)C1O)C1CCC(O)(CO)C2CC(O)C(C)(O)C2C1 (stereo unspecified),-19.6% (inactive),
C[C@@H]1CC[C@]2(C(=O)O[C@@H]3O[C@H](CO)[C@@H](O)[C@H](O)[C@H]3O)CC[C@]3(C)C(=CCC4[C@@]5(C)C[C@@H](O)[C@H](O)C(C)(C)C5CC[C@]43C)C2[C@]1(C)O (stereo partly specified),-17.6% (inactive),
C/C=C/C=C/C(O)=C1\C(O)=C(C)C(=O)[C@@]2(C)OC(=O)[C@@](C)(NC(=O)/C=C/C(=O)O)[C@@H]12,10.7% (inactive),
COc1cc(O)c2c(c1)C1=C[C@H](O)[C@@H](O)C[C@]1(C)OC2=O,1.53% (inactive),
C=C(C)C1CC[C@]2(C(=O)O)CC[C@]3(C(=O)O)[C@H](CCC4[C@@]5(C)CC[C@H](O)C(C)(C)C5CC[C@]43C)C12 (stereo partly specified),-12.5% (inactive),
Cc1cccc(C)c1-n1c(=O)c2cnc(Nc3ccc(N4CCN(C)CC4)cc3)nc2n2c3ccccc3nc12,,30.1 µM (active)
C=C1C(=O)O[C@@H]2/C=C(\C)C(=O)/C=C/[C@](C)(O)C[C@@H](OC(=O)C(C)C)[C@@H]12,,2.95 µM (active)
COc1c(C)c(OCC=C(C)C)cc2c1CNC2=O,-19.8% (inactive),
CC(/C=C/C1=CC2=CC(=O)C(C)(O)C(O)C2=CO1)=C\C(C)CCO (stereo unspecified),7.63% (inactive),
Fc1cccc(CN(C2=NCCN2)c2c(Cl)cccc2Cl)c1,-15% (inactive),
CCC(C)C1NC(=O)C2CCCN2C(=O)C(CC(O)CO)OC(=O)CCNC(=O)C(C)N(C)C(=O)C(C(C)C)N(C)C1=O (stereo unspecified) (cyclo([X10]PI[NMeV][NMeA][βAla]); configuration not given here),-16% (inactive),
O=C(O)c1ccc(O)c2ncc(N3CCCN(CCc4cccc5ccccc45)CC3)cc12,21.2% (inactive),
C[C@@H]1O[C@@H](O[C@H]2[C@H](OC(=O)[C@]34CCC(C)(C)C[C@H]3C3=CCC5[C@@]6(C)CC[C@H](O[C@@H]7O[C@H](CO[C@@H]8OC[C@H](O)[C@H](O)[C@H]8O)[C@@H](O)[C@H](O)[C@H]7O)C(C)(C)C6CC[C@@]5(C)[C@]3(C)C[C@H]4O)OC[C@@H](O)[C@@H]2O)[C@H](O)[C@H](O)[C@H]1O[C@@H]1OC[C@H](O)[C@H](O[C@@H]2OC[C@@H](O)[C@H](O)[C@H]2O)[C@H]1O (stereo partly specified),3.82% (inactive),
CC(=O)O[C@@H]1[C@H](O[C@@H]2OC[C@](O)(CO)[C@H]2O)[C@@H](O[C@@H]2O[C@@H](C)[C@H](O)[C@@H](O[C@@H]3O[C@H](CO)[C@@H](O)[C@H](O)[C@H]3O)[C@H]2O)[C@H](OC(=O)[C@]23CCC(C)(C)C[C@H]2C2=CCC4[C@@]5(C)C[C@H](O)[C@H](O[C@@H]6O[C@H](C(=O)O)[C@@H](O)[C@H](O)[C@H]6O)[C@@](C)(C(=O)O)C5CC[C@@]4(C)[C@]2(C)CC3)O[C@@H]1C (stereo partly specified),-16.8% (inactive),
